High-throughput results from PubChem.
ssDAF12 agonist: activators of S. stercoralis DAF-12 nuclear receptor; HEK293 ssDAF-12/GRIP1 lit1-tk-luc reporter, luminescence; % of 3 µM dafachronic acid response; activation, % at 6.8 µM; hit rate 1% among 370,000;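 active means activation above the mean over all tested compounds plus 3 SD, cut at about 0.9% in these data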
DAX1 inh-1: DAX1 (NR0B1) inhibition, primary screen; HEK293T StAR-luciferase reporter, SF-1/DAX-1 repression relief; inhibition, % at 6.8 µM; hit rate 1.1% among 370,000; AID 652010;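 active means inhibition above the mean over all tested compounds plus 3 SD, cut at about 3.6% in these data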;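 further: higher inhibition means more luminescence from relief of DAX-1 repression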
hcDAF-12 act: activators of H. contortus DAF-12 nuclear receptor | HEK293 hcDAF-12 lit1-tk-luc reporter, luminescence; 0% DMSO, 100% Δ7-dafachronic acid | activation, % at 6.8 µM | hit rate 1.4% among 370,000 | AID 652067;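 active means activation above the mean of all tested compounds plus 3 SD, cut at about 5.5% in these data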
DAX1 inh-2: inhibits human nuclear receptor DAX1; hit rate 0.99% among 340,000; inhibition, % at 6.75 µM; P51843; HEK293 Gal4-DAX1 luciferase reporter, luminescence;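 active means inhibition above the mean over all tested compounds plus 3 SD, cut at about 4.2% in these data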;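 further: inhibition shows as a rise in luminescence from relieved DAX1 repression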
Target sequence (P51843 207-470 limits assumed): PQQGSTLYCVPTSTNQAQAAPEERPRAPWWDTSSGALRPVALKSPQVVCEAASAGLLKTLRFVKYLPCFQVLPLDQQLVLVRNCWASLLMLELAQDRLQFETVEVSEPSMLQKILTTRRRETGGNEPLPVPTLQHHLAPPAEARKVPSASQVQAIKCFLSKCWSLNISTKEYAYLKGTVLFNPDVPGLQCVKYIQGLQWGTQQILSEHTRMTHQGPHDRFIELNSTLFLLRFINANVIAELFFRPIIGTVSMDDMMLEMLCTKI
hgDAF-12 ag: agonists of H. glycines DAF-12 nuclear receptor; HEK293 GAL4-hgDAF12 UAS-luciferase reporter, agonist luminescence; normalized to butyrate control; activation, % at 6.8 µM; hit rate 1.8% among 370,000; AID 687014;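 active means activation above a cutoff set at the mean of all screened compounds plus 3 SD, cut at about 10% in these data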
LXRb hcDAF ctr: LXR-beta agonism as hcDAF-12 counter-screen; 3,400 tested, under 10 active; AID 743027; activation, % at 6.8 µM; HEK293 Gal4-LXR tk-luc reporter, luminescence, 24 h; normalized: DMSO 0%, positive control 100%; shares compounds with hcDAF-12 act;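 active means mean percent activation of the reporter above a cutoff set as the average over tested compounds plus their standard deviation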
hcDAF12 ag: confirmation of H. contortus DAF-12 agonists; shares compounds with hcDAF-12 act; HEK293 hcDAF-12 lit1-tk-luc reporter, luminescence; % of Δ7-dafachronic acid response; activation, % at 6.8 µM; hit rate 61% among 3,400;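 active means mean activation across triplicate tests above the threshold derived from the earlier primary screen, cut at about 5.5% in these data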
Hits are given with their value; n = inactive; x = not tested or not shown. In the library only some 4.1% were active in any assay of this set; here they are far more common.

SMILES	ssDAF12 agonist	DAX1 inh-1	hcDAF-12 act	DAX1 inh-2	hgDAF-12 ag	LXRb hcDAF ctr	hcDAF12 ag
O=C(Nc1ccccc1)c1cn2ccccc2n1	n	n	7.0	n	n	n	n
COc1ccc2nc3sc(C(=O)NCCCN4CCc5ccccc5C4)cc3cc2c1	n	n	8.0	n	n	n	6.8
CC(=O)Nc1sc2c(c1-c1nc3ccccc3s1)CCN(C(C)C)CC2	1.1	x	13.3	x	n	n	14.8
CCN1CCc2nc(NC(=O)c3ccccc3)sc2C1	n	4.0	8.9	n	n	n	6.8
COc1ccc(NCC(=O)N/N=C/C=C\c2ccccc2)cc1	n	n	7.6	n	n	n	n
Cc1cc2nc(-c3ccc(SCc4ccccc4C#N)nc3)[nH]c2cc1C	n	n	n	n	n	x	x
ON=C1c2ccccc2-c2cc(Br)ccc21	n	n	n	n	n	x	x
O=S1(=O)c2ccc(N3CCN(Cc4ccccc4F)CC3)cc2Oc2ccccc2CN1Cc1cn(Cc2ccc(F)cc2)nn1	n	n	n	x	n	x	x
Cc1nc2ccccc2nc(C)c1=NO	1.0	4.1	8.6	n	12	n	n
Nc1ccccc1-c1nc2ccccc2s1	1.9	n	11	n	26	n	10
CCn1c(=N)n(CC(=O)c2ccc(Cl)c(Cl)c2)c2ccccc21	n	n	9.5	n	n	n	5.8
O=C(Nc1ccccn1)c1ccco1	n	n	8.5	n	n	n	n
CC(C)NS(=O)(=O)c1ccc(OCC(=O)Nc2ccc(F)cc2)cc1	n	n	n	n	n	x	x
CC(OC(=O)c1cccnc1SCc1cc(=O)n2ccccc2n1)c1ccccn1 (configuration not stated)	n	n	n	n	n	x	x
CCOC(=O)N1N=C(c2ccc(OC)cc2)CC1(O)C(F)(F)F (configuration not stated)	1.8	4.1	7.9	n	n	n	6.4
CC(C)(C)c1cc(-c2ccccc2)no1	n	n	n	n	n	x	x
COc1cccc(-c2nc(N3CCN(C)CC3)c3ccccc3n2)c1O	n	n	7.8	n	n	n	n
COC(=O)[C@]12C[C@H](CC(=O)N3CCCCC3)C(=O)N(CCC3=CCCCC3)C1=C[C@H](C(C)C)O[C@@H]2C1CC1	n	n	n	x	n	x	x
CCCc1nc2ccc(Br)cn2c1Cc1ccccc1	n	n	n	x	n	x	x
COC(=O)C1CN(Cc2cn(Cc3ccccc3)nn2)CCS(=O)(=O)N1Cc1ccccc1 (configuration not stated)	n	n	n	x	n	x	x
N#C/C(=C\c1ccc[nH]1)C(=O)Nc1ccccc1Cl	1.2	n	11	n	n	n	12
COC(=O)C1=C(C)N(C)C(=NCc2ccc(C(F)(F)F)cc2)NC1c1ccc(F)cc1 (configuration not stated)	n	n	n	x	n	x	x
CCCn1c(NC(=O)c2ccccc2)nc(Cc2ccccc2)c1Cc1ccccc1	n	n	n	x	n	x	x
Cc1onc(-c2ccccc2)c1C(=O)NNC(=O)c1ccccc1O	n	n	n	n	n	x	x
Cc1nc(Nc2ccccc2F)c2oc3ccccc3c2n1	n	n	n	n	n	x	x
SMILES	ssDAF12 agonist	DAX1 inh-1	hcDAF-12 act	DAX1 inh-2	hgDAF-12 ag	LXRb hcDAF ctr	hcDAF12 ag
CCN(CC)S(=O)(=O)c1ccc2c(c1)N(CC(=O)Nc1ccc(NC(C)=O)cc1)C(=O)CO2	n	n	6.8	n	n	n	n
CC(=O)Nc1cccc(C(=O)N/N=C/c2c[nH]c3ccccc23)c1	0.9	n	8.5	n	n	n	n
CCCc1cc(=O)n2[nH]c(NCc3c(Cl)cccc3Cl)nc2n1	n	n	n	n	n	x	x
N/C(=N\N=C\c1ccc(O)cc1)c1nonc1N	n	n	7.9	n	15.6	n	n
COc1cccc(NC(=O)Cn2c(=O)oc3ccccc32)c1	n	n	n	n	n	x	x
Cc1cc2ncc(-c3cccs3)nc2cc1C	2.1	n	15	n	18	n	18
CCn1c(CNC(=O)c2ccco2)nnc1SCC(=O)Nc1ccccc1Cl	n	n	n	n	n	x	x
Cc1nc2ccc(Cl)cc2nc(C)/c1=N\O	1.0	n	7.7	5.3	11	n	6.3
CC1=NN(c2ccccc2)C(=O)C1N=Nc1ccccc1 (configuration not stated)	n	n	8.0	n	n	n	11.4
COc1ccc(CN(C)S(=O)(=O)c2nnc(NC(=O)c3ccccc3OC)s2)cc1OC	n	n	7.7	n	n	n	n
CC(C)c1cc(C(=O)Nc2cc(Cl)ccc2O)no1	n	n	n	n	n	x	x
COC(=O)c1sccc1NC(=O)c1ccc(C(C)C)cc1	n	n	7.1	n	n	n	6.8
CCOc1ccc(/C=N/Nc2ccc(Cl)nn2)c(O)c1	n	n	n	n	n	x	x
CC(C)c1nnc(NC(=O)CCC(=O)NC2CCCc3ccccc32)s1 (configuration not stated)	n	n	n	n	n	x	x
O=C(NCc1ccc(Cl)cc1)c1ccc(OCC2CCCO2)cc1 (configuration not stated)	n	n	n	n	n	x	x
Cc1c(S(=O)(=O)Nc2ccc3c(c2)OCCO3)c(=O)n(C)c(=O)n1C	n	n	n	n	n	x	x
Cc1ccc2oc(=O)c3cc(C(=O)NCCN4CCc5ccccc5C4)sc3c2c1	n	n	n	n	n	x	x
CC(=O)Nc1ccc(S(=O)(=O)Nc2nc3ccccc3nc2N2CCc3ccccc3C2)cc1	2.2	n	11	n	n	n	6.7
COc1ccc(OCCOC(=O)Nc2ccccc2)cc1	n	n	n	n	n	x	x
CCC(C)n1c(/C=C/c2ccccc2)nc2ccccc21 (configuration not stated)	n	n	n	n	n	x	x
O=C(c1ccco1)c1coc2c1cc(O)c1ccccc12	1.0	n	7.9	n	n	n	6.1
COc1ccc(-n2nc3cc(N)c(Br)cc3n2)cc1	1.2	n	13	5.8	13	n	12
CC(=O)Oc1ccc(/C=C2/CCc3ccccc3C2=O)cc1	n	n	7.3	n	n	n	n
Cc1ccc(-n2nc3cc(C)c(N)cc3n2)cc1	2.5	3.9	15	n	11	n	16
O=C(NC(=S)Nc1nc2c(s1)CCCC2)c1ccccc1	1.0	n	11.7	n	11.1	n	16.2
CCc1ccc(/C=C\C(=O)N2CCCC2)cc1	n	n	n	n	n	x	x
Cn1c(CC(=O)Nc2ccccc2)nnc1SCC(=O)NC1=NCCS1	n	n	7.6	n	n	n	n
Cc1cccc(NC(=S)NCCC(C)C)c1	n	n	n	n	n	x	x
C#CCn1c2ccccc2c2nc3ccccc3nc21	n	n	7.1	n	n	n	n
CCCCC1OC(CCc2ccccc2)CC2=C1C(=O)OC(C)(C)O2 (configuration not stated)	n	n	n	x	n	x	x
